Records with an inconclusive call do not appear. Entries that show only a call come without a potency. Calls of active or inactive are those of the source. Unless noted, the call rests on the fitted dose curve; in most records, active means well fitted curve in the direction sought with a large enough effect in the repeat runs; inconclusive means weak or mixed curves; inactive means no such curve, though single readings can be large; an effect the other way counts as inactive or inconclusive.
Tests used:
[1] = biological target: Aryl hydrocarbon receptor (Homo sapiens) (UniProt P35869); assay: qHTS assay to identify small molecule that activate the aryl hydrocarbon receptor (AhR) signaling pathway (AID 743085); details: HepG2 AhR-luc (HG2L7.5c1), luciferase, 24 h; series mostly up to 70.3 µM; further: nearly all actives have a fitted effect of over 15% in size; further: potency means the concentration at half of the fitted maximal effect;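 on activation: HG2L7.5c1 human HepG2 liver cells with stably integrated DRE-driven firefly reporter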
Procedure, shortened: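 HepG2 cells (HG2L7.5c1) stably carrying a firefly luciferase reporter driven by 20 dioxin responsive elements were exposed to compound for 24 h at 37C after a 5 h settling period; luminescence rise (ONE-Glo) indicated activation.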

[2] = qHTS assay to identify small molecule that activate the aryl hydrocarbon receptor (AhR) signaling pathway - cell viability counter screen (AID 743086); details: HepG2-AhR-luc viability, CellTiter-Fluor, 24 h; series mostly up to 70.3 µM; further: nearly all actives have a fitted effect of over 45% in size; further: potency means the concentration at half of the fitted maximal effect
Procedure, shortened: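 HepG2-AhR-luc (HG2L7.5c1) cells, 4000/well, treated 24 h at 37 C with compound; viability measured as CellTiter-Fluor fluorescence after 30 min in the same wells as the luciferase read.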

[3] = qHTS assay to identify small molecule antagonists of the peroxisome proliferator-activated receptor gamma (PPARg) signaling pathway - cell viability counter screen (AID 743194); details: PPARg-bla HEK293H viability, CellTiter-Glo luminescence, 17 h; Potency: co-treated with 50 nM rosiglitazone unless noted; series mostly up to 62.6 µM; further: nearly all actives have a fitted effect of over 55% in size; further: potency means the concentration at half of the fitted maximal effect
Procedure, shortened: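 Cytotoxicity counter screen in PPARg-bla HEK293H cells, same wells as reporter assay. Compounds plus 50 nM rosiglitazone (final) for 17 h at 37 C, then viability read by CellTiter-Glo luminescence.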

[4] = qHTS assay for small molecule agonists of the antioxidant response element (ARE) signaling pathway (AID 743202; active means well fitted activation curve with a large enough effect in the signal ratio in the repeat runs, not every such curve was filed as active; the % refers to the signal ratio; further: potency means the concentration at half of the fitted maximal effect); details: HepG2 ARE-bla reporter, beta-lactamase FRET, 16 h; series mostly up to 73.3 µM
Procedure, shortened: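 HepG2 ARE-bla cells; 16 h treatment at 37 C; FRET-based beta-lactamase fluorescence read after 2 h substrate incubation at room temperature.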

[5] = qHTS assay for small molecule activators of the heat shock response signaling pathway - cell viability counter screen (AID 743209); details: HSE-bla HeLa viability, CellTiter-Glo luminescence, 5 h; series mostly up to 62.6 µM; further: nearly all actives have a fitted effect of over 50% in size; further: potency means the concentration at half of the fitted maximal effect
Procedure, shortened: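 Cytotoxicity counter screen run in parallel with the HSE beta-lactamase reporter, using the same wells. HeLa HSE-bla cells received compound for 5 h at 37 C; ATP-based CellTiter-Glo luminescence was measured after 30 min at room temperature.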

[6] = qHTS assay to identify small molecule agonists of the peroxisome proliferator-activated receptor delta (PPARd) signaling pathway - cell viability counter screen (AID 743211); details: PPARd-bla HEK293H viability, CellTiter-Glo luminescence, 17 h; series mostly up to 62.6 µM; further: nearly all actives have a fitted effect of over 55% in size; further: potency means the concentration at half of the fitted maximal effect
Procedure, shortened: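 PPARd-bla HEK293H cells (UAS-beta-lactamase reporter) were treated with compounds for 17 h at 37 C. Viability was then read in the same wells by CellTiter-Glo luminescence after 30 min at room temperature.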

[7] = biological target: Peroxisome proliferator-activated receptor delta (Homo sapiens) (UniProt Q03181); assay: qHTS assay to identify small molecule agonists of the peroxisome proliferator-activated receptor delta (PPARd) signaling pathway (AID 743212; calls by dose curve); details: HEK293H PPARd-UAS-bla, beta-lactamase FRET ratio, 17 h; series mostly up to 62.6 µM
Procedure, shortened: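 Tox21 library screened in GeneBLAzer PPARd UAS-bla HEK293H cells. After compound treatment at 37 C, a FRET-based beta-lactamase substrate was applied for 2 h and fluorescence recorded.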

[8] = qHTS assay to identify small molecule antagonists of the farnesoid-X-receptor (FXR) signaling pathway - cell viability counter screen (AID 743221; active means well fitted cell-killing curve with a large enough effect in the repeat runs, not every such curve was filed as active; further: nearly all actives have a fitted effect of over 50% in size; further: potency means the concentration at half of the fitted maximal effect); details: FXR-bla HEK293T viability, CellTiter-Glo luminescence, 16 h; series mostly up to 62.6 µM
Procedure, shortened: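 FXR-UAS-bla HEK 293T cells were treated with test compounds plus chenodeoxycholic acid (50 uM final) for 16 h at 37 C. Cell viability in the same wells was then read as CellTiter-Glo luminescence after 30 min at room temperature.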

[9] = biological target: Vitamin D3 receptor (Homo sapiens) (UniProt P11473); assay: qHTS assay to identify small molecule agonists of the vitamin D receptor (VDR) signaling pathway (AID 743222; calls by dose curve); details: HEK293T VDR-UAS-bla, beta-lactamase FRET ratio, 16 h; series mostly up to 63.5 µM
Procedure, shortened: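 Cells carrying a VDR-driven beta-lactamase reporter are seeded at 2,000 per well and rested 4 h. Compounds in DMSO are added for 16 h at 37C, and FRET substrate fluorescence is measured after 2 h at room temperature.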

[10] = qHTS assay to identify small molecule agonists of the vitamin D receptor (VDR) signaling pathway - cell viability counter screen (AID 743224); details: VDR-bla HEK293T viability, CellTiter-Glo luminescence, 16 h; series mostly up to 62.6 µM; further: nearly all actives have a fitted effect of over 50% in size
Procedure, shortened: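 Cells: VDR-bla, 2,000/well, settled 4 h. Treatment: compounds in DMSO, 16 h, 37C/5% CO2. Readout: CellTiter-Glo luminescence after 30 min RT.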

[11] = qHTS assay for small molecule agonists of the antioxidant response element (ARE) signaling pathway - cell viability counter screen (AID 743203; calls by dose curve; further: nearly all actives have a fitted effect of over 55% in size; further: potency means the concentration at half of the fitted maximal effect); details: ARE-bla HepG2 viability, CellTiter-Glo luminescence, 16 h; series mostly up to 73.3 µM
Procedure, shortened: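 Cytotoxicity was tested in parallel with the ARE reporter screen. ARE-bla HepG2 cells were exposed to compounds for 16 hrs, and viability was taken from CellTiter-Glo luminescence.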

[12] = qHTS assay to identify small molecule antagonists of the peroxisome proliferator-activated receptor delta (PPARd) signaling pathway - cell viability counter screen (AID 743213); details: PPARd-bla HEK293H viability, CellTiter-Glo luminescence, 17 h; series mostly up to 62 µM; further: nearly all actives have a fitted effect of over 50% in size; further: potency means the concentration at half of the fitted maximal effect
Procedure, shortened: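 CellTiter-Glo was added to PPARd-bla HEK293H wells following 17 h compound treatment in the presence of 300 nM L165041. Luminescence was recorded after 30 min at room temperature.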

[13] = qHTS assay to identify small molecule agonists of the farnesoid-X-receptor (FXR) signaling pathway - cell viability counter screen (AID 743218); details: FXR-bla HEK293T viability, CellTiter-Glo luminescence, 16 h; series mostly up to 62.6 µM; further: nearly all actives have a fitted effect of over 45% in size; further: potency means the concentration at half of the fitted maximal effect
Procedure, shortened: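 Cells were seeded, left 5 h at 37 C and 5% CO2, then dosed with compound in DMSO for 16 h. After the beta-lactamase FRET read, CellTiter-Glo was added and luminescence measured 30 min later.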

[14] = biological target: Peroxisome proliferator-activated receptor delta (Homo sapiens) (UniProt Q03181); assay: qHTS assay to identify small molecule antagonists of the peroxisome proliferator-activated receptor delta (PPARd) signaling pathway (AID 743215; active means well fitted inhibition curve with a large enough effect in the signal ratio in the repeat runs, not every such curve was filed as active; the % refers to the signal ratio;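 further: cells stimulated with agonist L165041 at 300 nM final during compound exposure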); details: HEK293H PPARd-UAS-bla, beta-lactamase FRET ratio, antagonist, 17 h; series mostly up to 62 µM
Procedure, shortened: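 Cells: HEK293H with a UAS-driven beta-lactamase reporter responsive to PPARd. Compounds were co-added with L165041 (300 nM, final) and incubated 17 h at 37 C before a 2 h room-temperature FRET substrate step and fluorescence reading.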

[15] = biological target: Bile acid receptor (Homo sapiens) (UniProt Q96RI1); assay: qHTS assay to identify small molecule antagonists of the farnesoid-X-receptor (FXR) signaling pathway (AID 743217; active means well fitted inhibition curve with a large enough effect in the signal ratio in the repeat runs, not every such curve was filed as active; the % refers to the signal ratio); details: HEK293T FXR-UAS-bla, beta-lactamase ratio, CDCA-stimulated, 16 h; series mostly up to 62.6 µM
Procedure, shortened: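 Cells carrying a UAS-driven beta-lactamase reporter (GeneBLAzer FXR-UAS-bla HEK 293T) were plated and rested 5 h at 37 °C. Compounds in DMSO were added alongside chenodeoxycholic acid agonist at 50 uM final and left 16 h at 37 °C before FRET substrate readout.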

[16] = biological target: Bile acid receptor (Homo sapiens) (UniProt Q96RI1); assay: qHTS assay to identify small molecule agonists of the farnesoid-X-receptor (FXR) signaling pathway (AID 743220; active means well fitted activation curve with a large enough effect in the signal ratio in the repeat runs, not every such curve was filed as active; the % refers to the signal ratio); details: HEK293T FXR-UAS-bla, beta-lactamase FRET ratio, 16 h; series mostly up to 62.6 µM
Procedure, shortened: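 FXR-UAS-bla HEK 293T cells carrying a UAS-driven beta-lactamase reporter were plated for 5 h at 37C/5% CO2, then exposed to DMSO-dissolved Tox21 10K compounds for 16 h at 37C. A LiveBLAzer B/G FRET substrate was loaded for 2 h at room temperature before fluorescence reading.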

[17] = qHTS assay for small molecule activators of the heat shock response signaling pathway (AID 743210; active means well fitted activation curve with a large enough effect in the signal ratio in the repeat runs, with a control signal flat, not every such curve was filed as active; the % refers to the signal ratio;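 further: HeLa cells with beta-lactamase reporter driven by heat shock elements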); details: HeLa HSE-bla reporter, beta-lactamase ratio, 5 h; series mostly up to 62.6 µM
Procedure, shortened: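 Following overnight attachment, HSE-bla HeLa cells received test compounds for 5 h at 37 C; beta-lactamase activity was then detected via FRET substrate fluorescence.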

[18] = biological target: Vitamin D3 receptor (Homo sapiens) (UniProt P11473); assay: qHTS assay to identify small molecule antagonists of the vitamin D receptor (VDR) signaling pathway (AID 743223; active means well fitted inhibition curve with a large enough effect in the signal ratio in the repeat runs, not every such curve was filed as active; the % refers to the signal ratio); details: VDR-UAS-bla HEK293T, beta-lactamase FRET ratio, 16 h; series mostly up to 61 µM
Procedure, shortened: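 VDR-bla cells were plated, incubated 4 h at 37C, then given compound and 1alpha,25-dihydroxyvitamin D3 (3 nM final). After 16 h at 37C, LiveBLAzer B/G FRET substrate was added for 2 h at room temperature and fluorescence read.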

Chain of Bile acid receptor (Homo sapiens) (Q96RI1 whole entry, looked up): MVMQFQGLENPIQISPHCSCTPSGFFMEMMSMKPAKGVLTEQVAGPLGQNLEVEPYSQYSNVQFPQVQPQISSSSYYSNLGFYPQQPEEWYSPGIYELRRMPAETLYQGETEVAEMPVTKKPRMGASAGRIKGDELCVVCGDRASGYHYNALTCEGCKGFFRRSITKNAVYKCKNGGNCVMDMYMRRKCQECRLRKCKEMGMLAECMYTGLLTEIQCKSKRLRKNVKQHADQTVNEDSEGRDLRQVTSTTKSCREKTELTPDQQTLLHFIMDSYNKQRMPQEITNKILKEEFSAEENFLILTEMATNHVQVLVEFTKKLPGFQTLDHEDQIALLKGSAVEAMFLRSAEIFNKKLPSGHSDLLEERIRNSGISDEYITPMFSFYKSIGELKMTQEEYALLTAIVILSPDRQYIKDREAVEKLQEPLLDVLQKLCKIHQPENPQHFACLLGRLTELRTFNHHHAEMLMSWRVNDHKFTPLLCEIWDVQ
Chain of Aryl hydrocarbon receptor (Homo sapiens) (P35869 whole entry, looked up): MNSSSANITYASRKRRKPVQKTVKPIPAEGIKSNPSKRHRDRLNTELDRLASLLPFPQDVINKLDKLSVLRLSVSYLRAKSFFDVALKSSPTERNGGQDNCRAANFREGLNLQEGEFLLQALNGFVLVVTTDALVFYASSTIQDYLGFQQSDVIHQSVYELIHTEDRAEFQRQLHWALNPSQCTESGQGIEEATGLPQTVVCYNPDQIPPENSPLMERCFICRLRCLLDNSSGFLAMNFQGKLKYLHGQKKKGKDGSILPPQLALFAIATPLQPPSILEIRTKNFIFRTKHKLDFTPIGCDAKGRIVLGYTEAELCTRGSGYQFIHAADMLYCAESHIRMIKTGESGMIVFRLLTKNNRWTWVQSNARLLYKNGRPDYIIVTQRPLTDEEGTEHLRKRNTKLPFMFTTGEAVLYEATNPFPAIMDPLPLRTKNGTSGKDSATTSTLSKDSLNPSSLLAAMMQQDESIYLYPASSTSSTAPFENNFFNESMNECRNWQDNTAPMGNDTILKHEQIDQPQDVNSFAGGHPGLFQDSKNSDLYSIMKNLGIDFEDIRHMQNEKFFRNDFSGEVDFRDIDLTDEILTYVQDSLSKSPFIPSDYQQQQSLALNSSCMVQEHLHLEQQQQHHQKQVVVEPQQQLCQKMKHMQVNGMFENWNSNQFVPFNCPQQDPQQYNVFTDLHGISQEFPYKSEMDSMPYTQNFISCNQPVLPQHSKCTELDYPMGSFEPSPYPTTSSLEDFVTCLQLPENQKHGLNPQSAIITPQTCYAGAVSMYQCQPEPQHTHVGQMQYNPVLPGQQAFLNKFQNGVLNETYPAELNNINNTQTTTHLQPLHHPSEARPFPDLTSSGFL
Chain of Peroxisome proliferator-activated receptor delta (Homo sapiens) (Q03181 whole entry, looked up): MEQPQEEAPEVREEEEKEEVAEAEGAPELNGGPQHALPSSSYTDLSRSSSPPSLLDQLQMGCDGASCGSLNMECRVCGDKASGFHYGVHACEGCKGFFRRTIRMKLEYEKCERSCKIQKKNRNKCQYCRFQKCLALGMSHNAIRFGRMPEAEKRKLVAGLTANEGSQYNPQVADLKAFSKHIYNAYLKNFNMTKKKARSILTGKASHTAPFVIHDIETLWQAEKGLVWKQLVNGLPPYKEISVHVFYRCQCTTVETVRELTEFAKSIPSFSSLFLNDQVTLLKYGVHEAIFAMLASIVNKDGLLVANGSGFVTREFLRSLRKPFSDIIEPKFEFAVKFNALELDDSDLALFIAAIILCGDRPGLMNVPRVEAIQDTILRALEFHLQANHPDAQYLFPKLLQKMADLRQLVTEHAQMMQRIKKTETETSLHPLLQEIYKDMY
Chain of Vitamin D3 receptor (Homo sapiens) (P11473 whole entry, looked up): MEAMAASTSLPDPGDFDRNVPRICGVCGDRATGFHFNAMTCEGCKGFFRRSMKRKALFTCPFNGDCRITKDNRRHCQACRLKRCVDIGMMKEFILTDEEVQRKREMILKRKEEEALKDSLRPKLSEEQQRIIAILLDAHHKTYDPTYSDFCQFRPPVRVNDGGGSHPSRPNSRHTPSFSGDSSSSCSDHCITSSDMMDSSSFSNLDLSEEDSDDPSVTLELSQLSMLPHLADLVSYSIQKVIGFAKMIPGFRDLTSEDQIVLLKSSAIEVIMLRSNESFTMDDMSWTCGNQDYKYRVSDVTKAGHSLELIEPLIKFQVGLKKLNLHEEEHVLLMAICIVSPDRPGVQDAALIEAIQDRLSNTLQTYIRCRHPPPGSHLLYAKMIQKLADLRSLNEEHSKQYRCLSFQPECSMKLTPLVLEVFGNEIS

SMILES	Potency [1]	Potency [2]	Potency [3]	Potency [4]	Potency [5]	Potency [6]	Potency [7]	Potency [8]	Potency [9]	Potency [10]	Potency [11]	Potency [12]	Potency [13]	Potency [14]	Potency [15]	Potency [16]	Potency [17]	Potency [18]
CCOP(=S)(OCC)SC(CCl)N1C(=O)c2ccccc2C1=O (configuration not stated)	inactive	inactive	inactive	9.69 µM (active)	inactive	inactive	inactive	inactive	inactive	inactive	–	–	–	–	–	–	–	–
[Cl-].[Cl-].[Cl-].[Yb+3]	inactive	inactive	inactive	inactive	inactive	inactive	–	inactive	–	inactive	inactive	inactive	inactive	–	–	–	–	–
CCOP(=O)(OCC)Oc1cc(C)nc(C(C)C)n1	inactive	inactive	inactive	–	inactive	inactive	inactive	inactive	–	inactive	inactive	inactive	inactive	inactive	inactive	inactive	–	–
COC(=O)c1ccccc1S(=O)(=O)NC(=O)Nc1nc(C)nc(OC)n1	inactive	inactive	inactive	inactive	inactive	inactive	inactive	inactive	inactive	–	inactive	inactive	inactive	inactive	inactive	inactive	inactive	–
O=C(N[C@@H]1N=C(c2ccccc2F)c2cccc3c2N(CC3)C1=O)c1cc2ccccc2[nH]1	0.0668 µM (active)	inactive	inactive	–	inactive	inactive	inactive	inactive	inactive	inactive	inactive	–	inactive	–	–	–	–	inactive
CC(=O)[O-].CC(=O)[O-].[Co+2]	inactive	inactive	inactive	–	inactive	–	–	inactive	–	inactive	inactive	inactive	inactive	–	–	–	–	–
O=[N+]([O-])[O-].[Tl+]	inactive	inactive	inactive	–	inactive	inactive	–	inactive	–	–	–	–	inactive	–	–	–	–	–
CC(=O)[O-].CC(=O)[O-].O.O.O.[Pb+2]	inactive	inactive	inactive	2.73 µM (active)	inactive	inactive	–	inactive	–	inactive	inactive	–	inactive	–	–	–	–	–
C#CCC1=C(C)C(OC(=O)C2C(C=C(C)C)C2(C)C)CC1=O (configuration not stated)	inactive	inactive	inactive	–	inactive	–	–	inactive	inactive	inactive	inactive	inactive	inactive	inactive	–	–	–	–
Nc1ccccc1-c1ccccc1	inactive	inactive	inactive	–	–	inactive	–	inactive	inactive	inactive	inactive	inactive	–	inactive	–	–	–	–
Cc1ccc2cc3c(ccc4ccccc43)c3c2c1CC3	0.487 µM (active)	inactive	inactive	1.22 µM (active)	inactive	inactive	–	inactive	inactive	inactive	inactive	inactive	inactive	–	–	–	–	inactive
CC[C@H](C)[C@H]1O[C@]2(C=C[C@@H]1C)C[C@@H]1C[C@@H](C/C=C(\C)[C@@H](O[C@H]3C[C@H](OC)[C@@H](O[C@H]4C[C@H](OC)[C@@H](NC)[C@H](C)O4)[C@H](C)O3)[C@@H](C)/C=C/C=C3\CO[C@@H]4[C@H](O)C(C)=C[C@@H](C(=O)O1)[C@]34O)O2	inactive	4.33 µM (active)	2.45 µM (active)	–	13.8 µM (active)	3.09 µM (active)	–	8.71 µM (active)	–	–	4.33 µM (active)	3.89 µM (active)	5.49 µM (active)	–	–	–	–	–

— PubChem BioAssay (Tox21)
